Unmarked numbers belong to inactive results. Inconclusive results are not listed. The source made the active and inactive calls. Calls follow the shape of the dose curve; as a rule, active = well fitted curve in the direction sought with a large enough effect in the repeat runs; inconclusive = weak or mixed curves; inactive = no such curve, though single readings can be large; an effect the other way counts as inactive or inconclusive.

A short description of experiment [1]: qHTS RealTime-Glo MT Cell Viability Assay in HEK293 cells - 0 hour (AID 1224880). Also: top concentration of the series differs between compounds; nearly all actives have a fitted effect of over 45% in size. The method, boiled down:
(§1)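 Luminescence readout at each listed time point; HEK293, 600 cells/well, RealTime-Glo MT reagent added with cells; compounds pinned (23 nL in DMSO) after 5 h at 37 C; continuous culture at 37 C.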

Experiment [2] can be described thus: A CellTox Green Cytotoxicity Assay to monitor cytotoxicity in HEK293 cells - 32 hour (AID 1224881). Also: nearly all actives have a fitted effect of over 40% in size. The method, boiled down:
(§2)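 Read-out: fluorescence of a cell-impermeant cyanine dye staining DNA of dead cells, proportional to cytotoxicity. HEK293, 600 cells/well with reagent, compound (23 nL DMSO) added after 5 h; reads at 0, 8, 16, 24, 32, 40 h.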

Experiment [3] in a line: A CellTox Green Cytotoxicity Assay to monitor cytotoxicity in HepG2 cells - 0 hour (AID 1224882). Also: nearly all actives have a fitted effect of over 35% in size. The method in brief: (§3)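 HepG2, 600 cells/well premixed w/ CellTox Green; 5 h settle, 37 C/5% CO2; pintool cpd add (DMSO); 37 C, 40 h; fluorescence read at 0, 8, 16, 24, 32, 40 h.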
A short description of experiment [4]: A CellTox Green Cytotoxicity Assay to monitor cytotoxicity in HepG2 cells - 32 hour (AID 1224883). Also: nearly all actives have a fitted effect of over 50% in size. The method, boiled down:
as §3

Experiment [5] can be described thus: A CellTox Green Cytotoxicity Assay to monitor cytotoxicity in HEK293 cells - 8 hour (AID 1224884). Also: nearly all actives have a fitted effect of over 35% in size. Also: potency is read from the fitted curve at half-maximal effect. The method in brief: as §2
Experiment [6] is described as follows: qHTS RealTime-Glo MT Cell Viability Assay in HepG2 cells - 16 hour (AID 1224885). Also: nearly all actives have a fitted effect of over 50% in size. The method in brief:
(§4)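 Tox21 10K library screened in qHTS format on HepG2 cells carrying RealTime-Glo reagents. Compounds were added after a 5 h preincubation, and the luminescent signal from continuous culture was measured repeatedly during 40 h treatment.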

Experiment [7] in a line: qHTS RealTime-Glo MT Cell Viability Assay in HEK293 cells - 24 hour (AID 1224886). Also: nearly all actives have a fitted effect of over 50% in size. Also: potency is read from the fitted curve at half-maximal effect. As to activity change, negative = cytotoxicity: top concentration of the series differs between compounds. The method, boiled down:
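Luminescence generated by NanoLuc from substrate produced by living HEK293 cells served as the viability signal. Each value reflects the reading at its stated time point during continuous 40 h compound exposure at 37 C.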

Experiment [8] in a line: qHTS RealTime-Glo MT Cell Viability Assay in HEK293 cells - 8 hour (AID 1224887). Also: nearly all actives have a fitted effect of over 50% in size. Also: potency is read from the fitted curve at half-maximal effect. As to activity change, negative = cytotoxicity: top concentration of the series differs between compounds. The method, boiled down: as §1
Experiment [9] can be described thus: A CellTox Green Cytotoxicity Assay to monitor cytotoxicity in HEK293 cells - 16 hour (AID 1224888). Also: nearly all actives have a fitted effect of over 35% in size. The method, boiled down:
as §2

A short description of experiment [10]: qHTS RealTime-Glo MT Cell Viability Assay in HepG2 cells - 0 hour (AID 1224889). Also: nearly all actives have a fitted effect of over 50% in size. The method in brief:
as §4
% is scaled to controls: 0 for no effect and ±100 for the full control effect.

In the case of `CCOc1cc([N+](=O)[O-])c(OCC)cc1N1CCOCC1`, the Potency entry in experiment [1], in [2], in experiment [4], in experiment [5] and in experiment [10] was “inactive” throughout. Moreover, the compound was called inactive in experiment [3], in experiment [6] and in experiment [9]. Further, the Potency in [7] and in experiment [8] was 15.5 µM (active) throughout.
Take `CCCCOCCOC(=O)COc1nc(Cl)c(Cl)cc1Cl`: the Potency entry in experiment [1], in [2], in [4], in experiment [7] and in experiment [8] was “inactive” throughout. For the same compound, the call in experiment [3], in experiment [6] and in [9] was inactive. In addition, the Potency in [5] was 38.9 µM (active).
For the compound `CN(C)CCOCCO`, the Potency entry in [1], in [2], in experiment [4], in [5], in experiment [7] and in experiment [8] was “inactive” throughout. Also, the compound was classed as inactive in experiment [3], in experiment [6] and in experiment [9].
Regarding `NS(=O)(=O)c1ccc(NC(=O)CCC(=O)O)cc1`, the Potency result in [1], in [2], in experiment [4], in [5], in experiment [7] and in [8] was “inactive” throughout. For the same compound, the Potency result in [10] is “inactive”. Besides, the compound was called inactive in experiment [3], in experiment [6] and in experiment [9].
On to `CC1(C)S[C@@H]2[C@H](N=CN3CCCCCC3)C(=O)N2[C@H]1C(=O)O`, for which the Potency result in [1], in experiment [2], in experiment [4], in experiment [5], in experiment [7] and in experiment [8] was “inactive” in each case. Also, in [10], the Potency result was “inactive”. For the same compound, the compound was classed as inactive in [3], in experiment [6] and in [9].
Regarding `CCOC(=O)c1ncn2c1CN(C)C(=O)c1cc(F)ccc1-2`, the Potency result in [1], in experiment [2], in experiment [4], in experiment [5], in experiment [7] and in experiment [8] was “inactive” throughout. Moreover, the compound was called inactive in experiment [3], in [6] and in experiment [9].
`CC(C)CCCC(C)(C)O`: the Potency entry in [1], in [2], in experiment [4], in [5], in experiment [7] and in [8] was “inactive” each time. For the same compound, the Potency result in [10] was “inactive”. The outcome in experiment [3], in experiment [6] and in experiment [9] was inactive.
For `COc1ccc2c(c1)C(=O)N(CCc1ccc(S(=O)(=O)NC(=O)NC3CCCCC3)cc1)C(=O)C2(C)C`, the Potency result in experiment [1], in experiment [2], in experiment [4], in experiment [5], in [7] and in experiment [8] was “inactive” in each case. Besides, the Potency result in experiment [10] was “inactive”. Moreover, the compound was classed as inactive in experiment [3], in [6] and in experiment [9].
Turning to `COC(=O)CCc1ccc(OCC(O)CNC(C)C)cc1` (stereo unspecified), the Potency result in experiment [1], in experiment [2], in [4], in experiment [5], in [7] and in experiment [8] was “inactive” in each case. In addition, the compound was called inactive in experiment [3], in experiment [6] and in experiment [9].
`NC(CO)C(=O)NNCc1ccc(O)c(O)c1O` (stereo unspecified): the Potency entry in experiment [1], in experiment [2], in [4], in experiment [5], in experiment [7] and in [8] was “inactive” throughout. In addition, the Potency entry in experiment [10] is “inactive”. The result in experiment [3], in experiment [6] and in experiment [9] was inactive.
`Cc1ccccc1N=O`: the Potency entry in [1], in experiment [2], in experiment [4], in [5], in [7] and in experiment [8] was “inactive” each time. In addition, the compound was called inactive in experiment [3], in experiment [6] and in experiment [9].
Turning to `ClCCCl`, the Potency entry in experiment [1], in [2], in [4], in experiment [5], in experiment [7] and in experiment [8] was “inactive” throughout. In addition, the compound was called inactive in experiment [3], in experiment [6] and in experiment [9].
Consider `CN1CCN(CC(=O)N2c3ccccc3C(=O)Nc3cccnc32)CC1`, for which the activity change, negative = cytotoxicity in experiment [1] was 7.23% [at 6.97 µM]; in [7] it was 6.44% [at 6.97 µM]; in [8], 17.8% [at 6.97 µM]; in experiment [10], 2.23% [at 6.97 µM]. Besides, the cytotoxicity increase in [2] is -2.73% [at 6.97 µM]; in [4] it was -13% [at 6.97 µM]; in [5], -1.13% [at 6.97 µM]. Moreover, the cytotoxicity in experiment [3] was -13.6% [at 6.97 µM]. In addition, the activity change, negative = cytotoxic in experiment [6] was 0.498% [at 6.97 µM]. In addition, in experiment [9], the activity change was -1.08% [at 6.97 µM].
For the compound `C[C@@H](O)[C@H]1C(=O)N2C(C(=O)O)=C(SCCN=CN)C[C@H]12`, the Potency entry in experiment [1], in [2], in [4], in experiment [5], in [7] and in experiment [8] was “inactive” in each case. For the same compound, the outcome in experiment [3], in [6] and in experiment [9] was inactive.
In the case of `CC(=O)c1sc(C)nc1C`, the Potency entry in experiment [1], in [2], in experiment [4], in experiment [5], in experiment [7] and in [8] was “inactive” in each case. The outcome in [3], in [6] and in [9] was inactive.
As for `O=C1c2ccccc2C(=O)N1CCl`, the Potency result in experiment [1], in experiment [2], in experiment [4], in experiment [5], in experiment [7] and in experiment [8] was “inactive” throughout. Besides, the Potency result in [10] was “inactive”. Besides, the call in [3], in experiment [6] and in experiment [9] was inactive.
With `CC(C)(C)NC(N)=O`, the Potency entry in [1], in experiment [2], in experiment [4], in [5], in experiment [7] and in [8] was “inactive” in each case. For the same compound, the Potency entry in [10] is “inactive”. Further, the call in experiment [3], in [6] and in experiment [9] was inactive.
Take `O=C(CS(=O)Cc1ccco1)NC/C=C\COc1cc(CN2CCCCC2)ccn1` (stereo unspecified): the Potency entry in experiment [1], in [2], in [4], in experiment [5], in [7] and in experiment [8] was “inactive” each time. For the same compound, the Potency entry in [10] is “inactive”. Further, the outcome in experiment [3], in experiment [6] and in experiment [9] was inactive.
As to `CCN(C)C(=O)Oc1cccc([C@H](C)N(C)C)c1`, the Potency result in experiment [1], in [2], in experiment [4], in experiment [5], in experiment [7] and in experiment [10] was “inactive” throughout. In addition, the call in experiment [3], in [6] and in experiment [9] was inactive.
Take `C=C1CC/C=C(\C)CC[C@@H]2[C@@H]1CC2(C)C`: the Potency result in [1], in experiment [2], in [4], in experiment [5], in experiment [7] and in [8] was “inactive” each time. Moreover, the Potency entry in experiment [10] is “inactive”. In addition, the outcome in experiment [3], in [6] and in [9] was inactive.
Turning to `CCC(C=O)CC`, the Potency entry in experiment [1], in experiment [2], in experiment [4], in experiment [5], in [7] and in [8] was “inactive” in each case. Moreover, the Potency result in experiment [10] is “inactive”. The call in [3], in experiment [6] and in experiment [9] was inactive.
On to `CC(C)CCCCOC(=O)c1ccccc1C(=O)OCCCCC(C)C`, for which the Potency result in experiment [1], in experiment [2], in experiment [4], in experiment [5], in experiment [7] and in [8] was “inactive” each time. Besides, the Potency result in [10] is “inactive”. For the same compound, the result in experiment [3], in experiment [6] and in [9] was inactive.

These data come from PubChem BioAssay (Tox21).
